# Measured values reported in PubChem BioAssay AID1347076 (National Center for Advancing Translational Sciences (NCATS), 2019).
# Hit rate of the full screen: of about 400,000 compounds, about 13,000 (3.2%) were called active. Roughly 18% stayed inconclusive and do not appear here. The entries come from a sample that favours actives as a whole. Unmarked numbers belong to inactive results. The call rests on the fitted dose curve; in most records, active means well fitted cell-killing curve with a large enough effect; inconclusive means small, poorly fitted or top-dose-only effect, or effect the other way; inactive means flat fitted curve, though single readings scatter.
# Assay: qHTS assay for MDR1-selective chemotherapeutics: Primary screen using the drug-selected MDR subline cells KB-V1; further: nearly all actives have a fitted effect of over 60% in size
# Conditions: KB-V1 MDR cells viability, CellTiter-Glo, 72 h; series mostly up to 46.1 µM; activity change, negative = cytotoxicity: at the top concentration
# Excerpt: A prime difficulty in effectively treating cancer is the development of cellular resistance to multiple structurally unrelated anticancer drugs, a phenomenon known as multidrug resistance (MDR). […] Numerous strategies to overcome P-gp-mediated MDR have been explored, including the design of drugs that evade recognition and efflux, and development of inhibitors to block efflux and restore drug accumulation. […] An alternative approach is to exploit resistance by identifying drugs that target MDR cells over the non-resistant parental cells from which they were selected. […] The development of MDR1-selective agents represents a new strategy for resolving multidrug resistance, as it remains a long-standing clinical challenge for cancer chemotherapy.
# Our goal is to identify compounds that selectively kill P-gp-expressing MDR cells. We will identify MDR1-selective compounds by comparing toxicity of compounds in the screening library against parental, drug-naive (KB-3-1) adenocarcinoma cells as well as their drug-selected MDR sub-line (KB-V1). The differential toxicity of compounds against these two cell lines will be used to identify MDR1-selective compounds, whose cytotoxicity is potentiated, rather than diminished, by P-gp expression. This assay will be utilized to conduct a quantitative high-throughput screen (qHTS) in collaboration with the NIH Chemical Genomics Center to identify selective agents, and probe hits arising from the screen will be validated using secondary assays and characterized through a well-established follow-up research program. This screen was run against the entire NCGC library collection of about 400,000 compounds.
# NIH Molecular Libraries Probe Production Network [MLPCN]
# NIH Chemical Genomics Center [NCGC]
# PI: Michael Gottesman, National Cancer Institute, NIH
# Briefly, 5 microL of media containing either KB-V1 cells (columns 1-2, 4-48) are dispensed into Greiner white, treated solid-bottom 1536-well assay plates (media-only control is added to column 3). Compounds are then transferred via Kalypsys pin tool equipped with 1536-pin array (10 nL slotted pins, V&P Scientific, San Diego, CA). Following addition of compound, the plates are incubated at 37 degrees C for 72 hours. CellTiter-Glo (2.5 µL/well) is then added, and the plates are read in a ViewLux reader (Perkin-Elmer, clear luminescence filter, 1 second exposure, 1x binning) following a 10 minute incubation. All cells are dispensed in DMEM phenol-red free media containing 10% FBS.
# Library plates were screened starting from the lowest and proceeding to the highest concentration. Vehicle-only plates, with DMSO being pin-transferred to columns 5-48, will be inserted uniformly at the beginning and the end of each library in order to monitor and record any shifts in the background, which can be affected by reagent dispensers or loss in enzyme activity over time. Screening data will be corrected, normalized, and concentration-effect relationships will be derived by using publicly-available NCGC, NCATS curve fitting algorithms (http://ncgc.nih.gov/pub/openhts).
# On the % scale 0 is the no-effect control and ±100 the full control effect; potency means the concentration at half of the fitted maximal effect.
SMILES,"activity change, negative = cytotoxicity",Potency
COc1ccc(CCCc2nnc(SCc3nc4ccccc4c(=O)[nH]3)n2C)cc1,-19.7%,–
CC1(Cc2ccccc2C#N)C(=O)Nc2ccc(-c3ccc4[nH]ccc4c3)cc21 (stereo not drawn),–,6.51 µM (active)
CC1CCCC(NC(=O)COC(=O)c2ccccc2C(=O)N(C)C2CCCCC2)C1C (stereo not drawn),-16.4%,–
COc1ccc(-c2c(C)c3ccc(O)c(CN4CCN(C)CC4)c3oc2=O)cc1OC,1.72%,–
COc1ccccc1CNc1nccn(-c2ccc(F)cc2)c1=O,5.14%,–
Cc1ccc(-c2nc(=N)sn2Cc2ccccc2)cc1,-15.3%,–
CC1(C)CC2CC(C)(CN2c2ncnc3ccc(Br)cc23)C1 (stereo not drawn),–,2.59 µM (active)
C=Cc1ccc(C(=O)N2CCCC(CCC(=O)N3CCN(c4ccccn4)CC3)C2)cc1 (stereo not drawn),2.91%,–
CC1CC(=O)Nc2ccccc2N1S(=O)(=O)c1cccs1 (stereo not drawn),-8.08%,–
Cc1sc(NC(=O)c2ccc3ncsc3c2)c(C(N)=O)c1C,16.3%,–
CCCc1nc2ccccc2c(=O)n1NC(=O)c1c(O)c2ccccc2[nH]c1=O,–,7.31 µM (active)
CCCCCn1c(=O)[nH]c2cc(C(=O)Nc3ccc(F)cc3)ccc2c1=O,-4.83%,–
CCc1ccccc1NC(=O)N1CCN(C(=O)c2nsc3ccccc23)CC1,-9.18%,–
O=C(CN1CCc2ccccc2C1)Nc1cccc(S(=O)(=O)N2CCOCC2)c1,–,18.4 µM (active)
Cc1ccc(C(=O)OCC(=O)NC2CCCCCCC2)cc1C,17.9%,–
CCOc1cc(N2CCOCC2)c(OCC)cc1NC(=O)COc1cccc(Cl)c1,-16.4%,–
CCC(=O)N1CCc2cc(Br)c(S(=O)(=O)NCCN3CCCCC3CC)cc21 (stereo not drawn),–,10.3 µM (active)
COc1cc(NC(=O)C2=CC(c3ccc(C)cc3)=NS(=O)(=O)N2C)cc(OC)c1OC,8%,–
S=c1[nH]nc(-c2cc(-c3ccccc3)n[nH]2)n1/N=C/c1c2ccccc2cc2ccccc12,3.84%,–
CN(C)C(CNC(=O)Cc1ccc([N+](=O)[O-])cc1)c1ccccc1 (stereo not drawn),-10.5%,–
C[C@@H]1CN([C@H](C)CO)C(=O)CCCn2nncc2CO[C@@H]1CN(C)S(=O)(=O)c1cccc(C#N)c1,-22.1%,–
N#Cc1ccc[n+](CC(=O)c2ccc(O)c(O)c2)c1,10.8%,–
COC(=O)C[C@H]1C[C@@H]2c3cc(N(C)C)ccc3O[C@@H]2[C@H](CO)O1,12%,–
Cc1ccc(S(=O)(=O)Oc2ccc(/C=N/NC(=O)c3ccncc3)cc2)cc1,-2.26%,–

SMILES,"activity change, negative = cytotoxicity",Potency
COc1ccc2[nH]c3c(C)c4cc[n+](C)cc4c(C)c3c2c1,11.5%,–
CC(C)(C)N1C(=O)c2c(C(=O)OCc3ccccc3)[nH]c(-c3ccccc3)c2C1=O,0.678%,–
Cc1ccccc1NC(=O)Cn1cc(C(=O)c2cccs2)c2ccccc21,-23.2%,–
CC(C)(C)Cc1c(C2CCCCC2)nc2ccc(Br)cn12,11%,–
COCCCNC(=O)CNC(=S)N(Cc1cc(OC)c(OC)c(OC)c1)C1CCCC1,–,20.6 µM (active)
COc1ccc(-c2c(C)cc3oc(=O)cc(-c4ccccc4)c3c2C)cc1OC,0.0002%,–
CCc1ccc2ncc(C(=O)c3ccccc3)c(N3CCOCC3)c2c1,-2.87%,–
CCCCc1ccc(S(=O)(=O)NC(=O)C2(C)CCN2C(=O)c2ccccc2)cc1 (stereo not drawn),-1.95%,–
CCc1ccc(NC(=O)CSc2nc3ccccc3c(=O)n2CCN2CCOCC2)cc1,–,8.2 µM (active)
C=CCn1c(SCC(=O)Nc2ccc(NC(C)=O)cc2)nc2sc(C)c(C)c2c1=O,-12.4%,–
Cc1[nH]c2c(C(=O)N3CCCC(CCC(=O)NCc4ccccc4F)C3)cccc2c1C (stereo not drawn),–,16.4 µM (active)
COc1cc(Br)cc2cc(S(=O)(=O)c3ccccc3)c(=O)oc12,20.1%,–
Cc1ccn2c(-c3csc(Nc4ccc(C(=O)O)cc4)n3)c(C)nc2c1,-1.24%,–
CNS(=O)(=O)c1ccc2c(c1)[nH]c(=S)n2C,8.16%,–
Cc1ccc(C=O)cc1Cl,-14.5%,–
COc1ccc(NC(=O)CN(C)C(=O)c2cc(C)oc2C)cc1,4.74%,–
COc1cccc(/C=C/C(=O)Nc2ccc3c(c2)OCCO3)c1,-8.07%,–
COc1ccc(NC(=O)c2ccco2)cc1NC(=O)COc1ccc(C)c(C)c1,-4.24%,–
O=C(OC1CC2CC1[C@H]1CCCCN1C2=O)N1CCOCC1 (stereo partly drawn),17.6%,–
COc1ccc(-n2nc3c(c2NC(=O)Cc2cccc(C)c2)CS(=O)C3)cc1 (stereo not drawn),-2.57%,–
CNc1cc(-c2c(OC)cccc2OC)ncn1,4.08%,–
COC(=O)Cc1ccc(OC2(C)CCN(Cc3ccc4c(c3)OCCO4)C2)cc1 (stereo not drawn),0.961%,–
CC(C)CN1CCC1(C)C(=O)Nc1ccc(OC(F)F)cc1 (stereo not drawn),-2.57%,–
CCOC(=O)c1nn(-c2cccc(C)c2)cc1C(=O)c1ccccc1,–,14.6 µM (active)
